# In the library only some 10% were active in any assay of this set; here they are far more common.
# NS1 inh: influenza NS1 inhibition; Potency, µM (titrated, usually from 46.1 µM), for the others: at the top dose activity, positive = more growth; AID 2326; hit rate 0.4% among 270,000; further: actives are rising curves; nearly all actives have a fitted effect of over 50% in size
#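 S. cerevisiae expressing influenza A NS1, grown in glucose, washed, then diluted 1:100 into pH 6.0 -URA galactose medium with 23 nl compound. Growth recovery read as OD600; NS1-free strain serves as control.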
# Pf growth 48h: P. falciparum growth inhibition at 48 hours (one generation) | P. falciparum luciferase growth in erythrocytes, 48 h | Potency, µM (doses to about 28.7 µM), for the others: top-dose activity change, negative = inhibition, most hits filed as inhibitors | hit rate 5.9% among 310,000 | AID 504832; active means well fitted inhibition curve with a large enough effect; inconclusive means small, poorly fitted or top-dose-only effect, or another doubt; inactive means no such curve, though single readings can be large or run the other way; further: on the % scale 0 is the no-effect control and ±100 the full control effect
#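 Luciferase-expressing parasites in RBCs, 2% Hct / 0.1% parasitemia final; RPMI 1640 + 0.5% Albumax; 37 C, 5% CO2, one generation; luminescence read-out, lower signal = inhibition.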
# SARS PLpro yeast: SARS-CoV PLP inhibition in yeast; S. cerevisiae expressing SARS-CoV PLpro, growth rescue; Potency, µM (doses to about 32.9 µM), inactives show at the top dose activity, positive = growth rescue, hits mostly activators; hit rate 0.19% among 330,000; further: 0% is about no effect; nearly all actives have a fitted effect of over 55% in size
# Pf growth 96h: P. falciparum growth inhibition at 96 hours; Potency, µM (doses to about 28.7 µM), inactives show at the top dose activity change, negative = inhibition, actives largely listed as inhibitors; P. falciparum luciferase reporter growth, 96 h; AID 504834; hit rate 6.9% among 320,000; active means well fitted inhibition curve with a large enough effect; inconclusive means small, poorly fitted or top-dose-only effect, or another doubt; inactive means no such curve, though single readings can be large or run the other way; further: on the % scale 0 is the no-effect control and ±100 the full control effect
#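 Compounds incubated with erythrocytes infected by luciferase-expressing P. falciparum (2% hematocrit, 0.05% parasitemia final) for 96 hours, 37 C in 5% CO2. Growth inhibition scored as decreased luciferase luminescence.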
# An asterisk follows results filed as active; ? = inconclusive; / = no result given; ! = a repeat was not active. Unless noted, the call rests on the fitted dose curve. Potency means the concentration at half of the fitted maximal effect.
SMILES,NS1 inh,Pf growth 48h,SARS PLpro yeast,Pf growth 96h
O=C(N/N=C/c1ccco1)c1ccccc1OCc1ccc(Br)cc1,-3%,2%,-16%,13µM*
CCOC(=O)C1(CCc2ccccc2)CCN(C(=O)Cc2nonc2C)CC1,-9%,-18%,0%,?
O=C(CSc1n[nH]c(-c2cccs2)n1)N1CCN(S(=O)(=O)c2ccc3ccccc3c2)CC1,15%,/,0%,5.9µM*
S=C(NCCc1ccccc1)N1CCn2cccc2C1c1cccnc1 (stereo unspecified),/,12µM*,-17%,10µM*
COc1ccccc1CN(C)C(=O)c1ccccc1Sc1ccccc1C#N,-10%,14%,3%,?
COc1ccc(C)cc1S(=O)(=O)NC(C)C(=O)NC1CC1 (stereo unspecified),1%,1%,7%,?
Cc1noc(C)c1S(=O)(=O)N1CCN(c2ccccc2Cl)CC1,/,?,0%,15µM*
Cc1cc(C)n(-c2nc3ccccc3nc2N2CCCC2)n1,-7%,/,-10%,-7%
CCN(CC)C(=O)CC(c1cc(OC)c(OC)c(OC)c1)c1c(O)cc(OC)cc1OC (stereo unspecified),2%,?,1%,?
CCOC(=O)/C(C#N)=N/Nc1ccc(S(=O)(=O)N2CCc3ccccc32)cc1,10%,13µM*,-1%,12µM*
COc1ccc(C(=O)NCC(=O)N/N=C(\C)c2ccco2)cc1OC,3%,25%,0%,-3%
Cc1cc(C(=O)Nc2ccc(Cl)cc2)n(-c2ccccc2)n1,-4%,21%,-2%,?
Cc1nn(-c2ccccc2)c(N2CCCC2)c1/C=N/O,0%,0%,2%,/
Cc1cc(C)nc(-n2nc(C)cc2Nc2ccccc2)n1,-14%,8.3µM*,-8%,/
O=C(NC1CCCC1)C(c1ccc(Cl)cc1)N1CCc2ccccc21 (stereo unspecified),-2%,/,4%,5.9µM*
O=C(Cc1ccc(F)cc1)NC1CCS(=O)(=O)C1 (stereo unspecified),/,6%,-8%,-26%
Cc1cc(N)c2ccccc2n1,-2%,-5%,2%,17%
CCC(C)Nc1nc2c(c(=O)[nH]c(=O)n2C)n1CCCc1ccccc1 (stereo unspecified),-2%,-8%,-6%,4.1µM*
CC(=O)Nc1ccc(C2=NNC(=Nc3ccc(S(=O)(=O)N4CCOCC4)cc3)SC2)cc1,?,?,0%,12µM*
CCN(CC)c1cc(C)c2cc(NC(=O)c3ccc(Br)o3)ccc2n1,-18%,12µM*,13%,63%
FC(F)(F)c1cccc(NC(=S)NC(c2ccccc2)c2ccccc2)c1,6%,3.7µM*,19%,2.6µM*
Cc1ccccc1OCCC(=O)OCC(=O)NC1CCCCC1,/,18%,0%,5%
Cc1ccc(N(CC(=O)NCc2cccnc2)S(C)(=O)=O)cc1C,5%,11%,0%,4.1µM*
C/C(=N\NC(=O)C(=O)N/N=C(\C)c1cccc(O)c1)c1cccc(O)c1,2%,-8%,-1%,16%
Cc1cc(C(=O)NN=C2CCCC2)c2ccccc2n1,/,-2%,-2%,-1%
SMILES,NS1 inh,Pf growth 48h,SARS PLpro yeast,Pf growth 96h
Brc1ccc(CNc2ccc3ncccc3c2)cc1,-57%,136%,-11%,0%
Cc1nn(C)cc1C(C(=O)NC1CCCCC1)N(Cc1ccccc1Cl)C(=O)c1cnccn1 (stereo unspecified),4%,-22%,0%,10%
COc1ccc2c(c1)c(C(C)=O)c(C)n2CCc1ccc(OC)c(OC)c1,-6%,-2%,3%,4%
COc1ccc(CN2CC(=O)N(c3cccc(Cl)c3)C2=S)cc1OC,14%,10µM*,3%,0%
COc1ccc(-c2nc(C(=O)NCC3CCCO3)cc3c2[nH]c2ccccc23)cc1 (stereo unspecified),-46%,5.2µM*,0%,7.4µM*
C=COC(=O)c1sc2nc(C)cc(C)c2c1N,-9%,38%,-1%,-14%
CCn1cc(C(=O)NCc2cccnc2)c2cc(OC)c(OC)cc2c1=O,-5%,23%,-2%,2.1µM*
O=S(=O)(/N=C(/Nc1cccc2ccccc12)c1ccccc1)c1ccc(Br)cc1,3%,13%,?,4.1µM*
CCCCCSc1nc2c(c(=O)[nH]c(=O)n2C)n1C(C)C,-14%,?,-5%,12µM*
Cc1ccc(CN(C)c2nc(-c3cccnc3)nc3ccccc23)o1,-23%,?,-1%,12µM*
COc1ccc(CCN(Cc2ccccn2)C(=S)Nc2cccc(C)c2)cc1OC,/,12µM*,-1%,-24%
CN1C2CCC1CC(OC(c1ccccc1)c1ccccc1)C2 (stereo unspecified),-4%,12µM*,1%,9.5µM*!
COC(=O)CC1(C(=O)OC)Oc2ccc(Br)cc2C(=O)N1c1cccc(Cl)c1Cl (stereo unspecified),5%,?,-4%,13µM*
COc1ccccc1-n1nc(C(=O)O)c2ccccc2c1=O,6%,1%,-2%,?
COc1ccc(OCCOC(=O)c2cccc(-n3cnnn3)c2)cc1,-7%,53%,4%,15µM*
COc1ccccc1NC(=S)NNC(=O)c1cc(C)nn1C,-2%,/,3%,?
Oc1ccccc1-c1nc2ccccc2nc1-c1ccccc1,-1%,15µM*,-1%,?
CC(C)(C)OC(=O)NC(CO)c1cn([C@@H](Cc2cc3ccccc3[nH]2)C(=O)N2CCN(C(=O)OC(C)(C)C)CC2)nn1 (stereo partly specified),5%,?,1%,?
CN(C)S(=O)(=O)N1CCCC(C(=O)c2ccc(-c3ccccc3)c(F)c2)C1 (stereo unspecified),-10%,?,-2%,26%
CCOC(=O)c1c(C)nc2sc3c(c2c1-c1ccc(OC)cc1)NC(c1ccccc1)NC3=O (stereo unspecified),6%,13µM*,-2%,4.1µM*
O=C(CSc1cccc2cccnc12)Nc1ccc(S(=O)(=O)N2CCOCC2)cc1,?,12µM*,-1%,-9%
CCOC(=O)c1ccc(N2N=C(C)/C(=C/C=C/c3ccco3)C2=O)cc1,15%,-13%,3%,13µM*
CCn1c(=O)cc(SCC(=O)N2CCN(C)CC2)c2ccccc21,-2%,/,5%,0.066µM*
Cc1csc(=Nc2cccnc2)n1CC1CCCCC1,-21%,?,-12%,?
COC(=O)CNc1nc(-c2cccnc2)nc2ccccc12,-53%,-5%,-5%,?
COC(=O)[C@@]1(Cc2ccc(OC)cc2)[C@H]2c3cc(C(=O)N(C)C)n(CCc4ccc(OC)c(Br)c4)c3C[C@H]2CN1C(=O)c1ccccc1,?,2.1µM*,11%,2.1µM*

# Source: PubChem
